# ClpP mod: qHTS Assay for Activators of ClpP | ATP-dependent Clp protease proteolytic subunit (Bacillus subtilis (strain 168)), P80244 | purified B. subtilis ClpP, FRET peptide cleavage, 20 min | Potency, µM (highest dose often 57.5 µM) | 1.9% of 340,000 active; active = well fitted falling curve with a large enough effect; inconclusive = small, poorly fitted or top-dose-only effect; inactive = no such curve, though single readings can be large or run the other way; also: the source files actives as falling curves though it sought activators and does not explain the sign; nearly all actives have a fitted effect of over 65% in size
#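 Buffer: 100 mM Tris/HCl pH8, 100 mM KCl, 0.05% low protease BSA, 2.5% glycerol, 0.01% Tween-20. ClpP 10 microg/mL final; 20 min RT; delta FRET normalized to ADEP and DMSO controls.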
# TDP1 cell CPT: DT40-hTDP1 cell growth loss with CPT. chicken DT40 Tdp1-/-;hTDP1 cells + 20 nM CPT, ATP luminescence, 48 h. 12% of 420,000 active. AID 686979. Potency, µM (highest dose often 46.2 µM), usual class: inhibitors; also: nearly all actives have a fitted effect of over 55% in size
#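 Cell growth measured by CellTiter-Glo luminescence after a minimum 48 h, 37 C compound exposure with 20 nM CPT in Tdp1-knockout DT40 cells stably expressing hTDP1, seeded 400/well; qHTS titration format.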
# TDP1 cell noCPT: qHTS for Inhibitors of human tyrosyl-DNA phosphodiesterase 1 (TDP1): qHTS in cells in absence of CPT. DT40 Tdp1-/- hTDP1 cells, no CPT, ATP luminescence, 48 h. Potency, µM (titrated, usually from 46.2 µM), most hits filed as inhibitors. 15% of 420,000 active. AID 686978, 2013; also: nearly all actives have a fitted effect of over 55% in size
#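 Camptothecin absent (DMSO only). Human TDP1-complemented DT40 knockout cells, 400 cells/well, 37 °C for minimum 48 hr; ATP measured via CellTiter-Glo, 30 min dark incubation, luminescence.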
# TDP1 inh: TDP1 (human) enzyme inhibition. Q9NUW8. recombinant TDP1, AlphaScreen DNA substrate cleavage. Potency, µM (series often up to 130 µM), most hits filed as inhibitors. 0.28% of 350,000 active. AID 485290; also: nearly all actives have a fitted effect of over 40% in size
#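 Signal: AlphaScreen proximity between streptavidin donor and anti-FITC acceptor beads on intact substrate. Reaction: Tdp1 1 nM, substrate 15 nM final, 5 min RT after 15 min compound preincubation.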
# Hits are given with their value; . = inactive; ? = inconclusive; / = no result given; ! = not confirmed by another sample; [ ] = another dose, or the depositor's remark. A selection: hits, their analogues and other compounds. The true share with any hit is near 17%. Unless noted, calls follow the shape of the dose curve; as a rule, active = well fitted curve in the direction sought with a large enough effect; inconclusive = small, poorly fitted or top-dose-only effect, or another doubt; inactive = no such curve, though single readings can be large; an effect the other way counts as inactive or inconclusive.
SMILES,ClpP mod,TDP1 cell CPT,TDP1 cell noCPT,TDP1 inh
CC(=O)Cc1nsc(NC(=O)c2ccc(-c3cc(C(F)(F)F)ccc3Cl)o2)n1,.,20.6µM,13µM,.
CC(C)(C)c1ccc(C(=O)N2CCNCC2)cc1,.,.,.,.
COc1cc2c(cc1NC(=O)COC(=O)[C@@H](NS(=O)(=O)c1cccc(Cl)c1)C(C)C)oc1ccccc12,?,?,16.4µM,.
Cc1ccc(-n2nc(C(=O)Nc3ccc(Br)cc3C)c(=O)n(C)c2=O)cc1,.,.,.,.
O=C([C@H]1O[C@@H](n2ccc(=O)[nH]c2=O)[C@H](O)[C@@H]1O)N1CCC(F)(F)CC1,.,.,.,/
CCN(CC)c1ccc(CNc2nc3ccccc3n2CCN2CCOCC2)cc1,/,?,18µM,.
CCCCc1c(C)nc(Nc2ccc(OC)cc2)[nH]c1=O,.,?,13µM,.
Cc1nn(CC(=O)Nc2cccc(C(F)(F)F)c2)c(=O)c2nn(-c3ccccc3)c(C)c12,.,.,.,.
CCOc1ccc2ncc(C(=O)c3ccc(OC)cc3)c(N3CCN(CC)CC3)c2c1,.,?,?,.
CCc1ccc(S(=O)(=O)Nc2cccc(-c3ccc(N4CCC(C)CC4)nn3)c2)s1,.,?,?,.
CCCCN1CCCCC1(C)C(=O)NCc1ccc2c(c1)OCO2 (centres undefined),.,?,?,/
Cc1ccccc1OCCC(=O)OCC(=O)c1c(N)n(CC(C)C)c(=O)n(C)c1=O,28µM,?,?,/
COc1ccc(Cc2[nH]n3c(=O)cc(C(C)C)nc3c2-c2ccccc2)cc1,/,18µM,7.3µM,.
O=C(CC1NCCNC1=O)Nc1ccc([N+](=O)[O-])cc1 (centres undefined),/,.,.,.
CC(=O)c1cccc(NCC(=O)Nc2cc(S(=O)(=O)N3CCCCC3)ccc2C)c1,.,16µM,?,.
COC(=O)c1c(-c2ccccc2OC)sc2cc3c(cc12)OCO3,.,?,?,.
CCc1ccc(C(=O)NNC(=O)C2CC(=O)N(c3ccc4c(c3)OCCO4)C2)cc1 (centres undefined),.,.,.,.
CCOc1ccc(NC(=O)Cn2c(=O)n(-c3cccc(OC)c3)c(=O)c3c4c(sc32)CCCC4)cc1,.,?,.,.
Cc1ccc(-c2nc3sc(CCNS(=O)(=O)c4cc(F)ccc4F)c(C)n3n2)cc1,.,?,21µM,.
Cc1cc(N)ccc1NC(=O)CN1CCCC1,.,.,.,/
O=C(COC(=O)Cc1ccsc1)Nc1ccccc1Cl,.,.,.,.
CCN(C(=O)c1c(-c2ccccc2Cl)noc1C)C1CCCCC1,/,?,?,.
CCCNC(=O)C1(C)CCCN(Cc2ccc(C(F)(F)F)cc2)C1 (centres undefined),.,21µM,?,/
COc1cccc(CNC(=O)C2CCN(c3ncnc4c3nc3n4CCCCC3)CC2)c1,.,.,?,.
S=C(NCc1ccccc1)Nc1cccc2cnccc12,/,12µM,18µM,.[0.0935 µM]
SMILES,ClpP mod,TDP1 cell CPT,TDP1 cell noCPT,TDP1 inh
O=C(CBr)c1ccc(Oc2ccc(C(=O)C[n+]3cccc(Br)c3)cc2)cc1,.,?,16µM,/
CCOC(=O)CCN(c1ccccc1)S(=O)(=O)c1ccc2[nH]c(=O)ccc2c1,.,.,.,.
Cc1[nH]c(=O)c(C#N)cc1-c1ccncc1,.,?,0.06µM!,.
COc1ccc2cc(S(=O)(=O)NCc3cccnc3)ccc2c1,/,?,8.2µM,/
CC(C)OCCCNC(=O)CN1C(=O)c2cccnc2Sc2ccccc21,.,.,.,.
CCOC(=O)c1c(C)c(C)n(Cc2ccc(OC)c(OC)c2)c1C,.,21µM,18µM,.
C[n+]1c(/C=C/c2ccnc3ccccc23)cc(/C=C/c2ccnc3ccccc23)c2ccccc21,.,5µM,2.5µM,/
COc1ccc(S(=O)(=O)NCc2ccncc2)cc1OC,.,13µM,14µM,.
Cc1cc(C)c(NC(=O)CC(=O)c2ccccc2)c(Cl)c1,/,.,.,/
CN1C(CCl)Nc2cc(Cl)c(S(N)(=O)=O)cc2S1(=O)=O (centres undefined),14µM,?,?,/
COCCn1nnnc1C(c1ccc(C)cc1)N1CCN(Cc2ccc3c(c2)OCO3)CC1 (centres undefined),.,16µM,?,.
Cc1ccc(NC(=O)[C@@H]2O[C@H](CO)[C@H](O)[C@H](O)[C@H]2O)cc1C(F)(F)F,.,.,.,/
Cc1ccnc(NC(=O)c2c(-c3ccccc3Cl)noc2C)c1,.,?,.,.
COc1ccc(NC(=S)N/N=C/c2ccc(F)c(F)c2)cc1,.,?,?,/
Cc1ccc(/C=C/c2onc(C)c2S(=O)(=O)N2CCC(C(=O)NCc3ccc(OC(C)C)cc3)CC2)cc1,?,?,.,.
CC1=C(C(=O)N2CCCCCC2)CC(CC(=O)NCCCN(C)C)C(=O)N1Cc1ccc(F)cc1 (centres undefined),.,.,.,/
O=C(Nc1cc(Cl)ccc1Cl)c1ccco1,.,.,.,/
CCC(=O)Nc1ccc(OCc2cc(C3Nc4ccccc4C(=O)N3Cc3ccccc3)ccc2OC)cc1 (centres undefined),/,/,/,.
CCOC(=O)c1ccc(NC(=O)CCc2nc(-c3ccc(C)cc3)no2)cc1,.,?,20.6µM,.
O=C1CCCC2=C1C(c1ccco1)Nc1ccc(C(=O)c3ccccc3)cc1N2 (centres undefined),.,14.6µM,11.6µM,.
O=C(CSc1nnc(-c2ccc(O)cc2)n1Cc1ccccc1)NNC(=O)c1ccc(Br)cc1,.,.,.,.
O=C(NCCN1CCOCC1)c1cc(-c2ccccc2)nc2ccccc12,.,.,?,/
Cc1ccc2occ(CC(=O)Nc3ccc(Cl)c(C(F)(F)F)c3)c2c1,.,21µM,16µM,.
Cc1ccc(S(=O)(=O)NCc2ccccc2)cc1C(=O)N1CCCCCCC1,.,.,?,/
O=C(CCC(=O)N1CCCCC1)Nc1nnc(C2CCCCC2)s1,.,.,.,.
SMILES,ClpP mod,TDP1 cell CPT,TDP1 cell noCPT,TDP1 inh
COCCCN1CC(=O)N2C(c3ccccc3)c3[nH]c4ccccc4c3C[C@H]2C1=O (some centres undefined),.,.,.,/
CCCCCCSc1ccc([C@@H]2[C@@H]3C(=O)N(C)C(=O)[C@@H]3[C@]3(C(=O)OC)CCCCN23)cc1,.,9.2µM,26µM,.
COc1ccc(-c2noc(CSCC(=O)Nc3ccc(C)cc3Br)n2)cc1OC,.,.,.,.
Cc1ccc(S(=O)(=O)N(CC(=O)N/N=C/c2cccc3c2OCCO3)c2ccccc2F)cc1,22.4µM,?,?,.
COc1ccc(CN2CCC[C@]3(N[C@H](c4ccc(C(F)(F)F)cc4)[C@@H]4C(=O)N(C)C(=O)[C@@H]43)C2=O)cc1,.,23.1µM,?,/
COc1ccc(-c2cn3c(C)c(C(=O)N4CCN(c5ccccc5F)CC4)sc3n2)cc1,.,23µM,18µM,/

# Screens deposited in PubChem by National Center for Advancing Translational Sciences (NCATS).
